In the library only some 11% were active in any assay of this set; here they are far more common.
Luciferase inh = blocks purified firefly luciferase enzyme activity. Potency, µM (highest dose often 115 µM), most hits filed as inhibitors. P08659. 76,000 compounds, 2.5% hits. purified P. pyralis luciferase, luminescence, biochemical; also: nearly all actives have a fitted effect of over 65% in size
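Inhibitors were tested against purified firefly luciferase in a biochemical, low-substrate format (both substrates at 10uM) and luminescence measured with a CCD imager.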
HEK293 tox = HEK 293 cell cytotoxicity; HEK 293 viability, ATP luminescence (CellTiter-Glo), 48-72 h; Potency, µM (top dose mostly 115 µM), hits mostly inhibitors; 94,000 compounds, 6.6% hits; also: nearly all actives have a fitted effect of over 60% in size
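Cytotoxicity was scored by loss of ATP-coupled luminescence (CellTiter-Glo) in HEK 293 cells. Compound treatment ran 48 or 72 hr at 37 degree Celsius, 5% CO2, 95% humidity.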
NPR1 antag = blocks ANP-stimulated signaling of human Npr1 receptor; P16066; HEK293 hNpr1 GloSensor cGMP, ANP-stimulated luminescence; Potency, µM (doses to about 46.3 µM), most hits filed as inhibitors; 76,000 compounds, 1.6% hits; AID 1347048; calls by dose curve; also: nearly all actives have a fitted effect of over 60% in size
Target sequence (P16066 whole entry, looked up): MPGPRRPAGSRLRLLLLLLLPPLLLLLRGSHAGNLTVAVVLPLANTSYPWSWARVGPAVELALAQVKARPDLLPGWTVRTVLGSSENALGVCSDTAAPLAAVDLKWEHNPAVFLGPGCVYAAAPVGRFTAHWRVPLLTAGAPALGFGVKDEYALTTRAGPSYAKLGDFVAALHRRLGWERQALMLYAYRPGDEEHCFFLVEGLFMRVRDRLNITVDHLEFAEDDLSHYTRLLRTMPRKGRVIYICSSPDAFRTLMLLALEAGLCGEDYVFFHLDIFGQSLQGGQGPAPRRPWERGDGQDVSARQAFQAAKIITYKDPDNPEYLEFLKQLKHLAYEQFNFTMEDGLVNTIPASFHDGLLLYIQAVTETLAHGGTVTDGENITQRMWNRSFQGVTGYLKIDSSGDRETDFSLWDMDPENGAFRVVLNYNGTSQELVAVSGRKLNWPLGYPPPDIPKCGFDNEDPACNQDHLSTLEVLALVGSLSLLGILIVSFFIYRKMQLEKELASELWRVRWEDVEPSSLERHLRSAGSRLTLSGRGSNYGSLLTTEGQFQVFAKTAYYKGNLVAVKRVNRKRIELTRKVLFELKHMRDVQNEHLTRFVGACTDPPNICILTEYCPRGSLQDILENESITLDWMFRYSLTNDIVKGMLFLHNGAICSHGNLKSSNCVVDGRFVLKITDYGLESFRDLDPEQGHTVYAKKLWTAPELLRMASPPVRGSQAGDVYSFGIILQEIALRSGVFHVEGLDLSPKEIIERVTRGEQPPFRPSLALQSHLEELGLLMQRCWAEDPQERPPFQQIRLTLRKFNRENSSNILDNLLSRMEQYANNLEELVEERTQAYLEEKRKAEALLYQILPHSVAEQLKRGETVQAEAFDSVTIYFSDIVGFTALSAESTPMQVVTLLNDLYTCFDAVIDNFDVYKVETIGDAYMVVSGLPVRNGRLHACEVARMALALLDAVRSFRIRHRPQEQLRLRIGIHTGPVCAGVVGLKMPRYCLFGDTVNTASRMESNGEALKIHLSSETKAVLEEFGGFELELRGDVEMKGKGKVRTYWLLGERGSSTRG
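HEK293 cells stably expressing human Npr1 and cGMP GloSensor pGS-40F, loaded 2 h with 2% GloSensor reagent, given compound 30 min at room temperature. Luminescence read before and 20 min after 0.1 nM hNppA.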
NIH3T3 tox = kills NIH 3T3 cells; NIH 3T3 viability, CellTiter-Glo ATP luminescence, 48-72 h; AID 1345082; 94,000 compounds, 4.3% hits; Potency, µM (top dose mostly 96.7 µM), usual class: inhibitors; also: nearly all actives have a fitted effect of over 55% in size
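Viability of NIH 3T3 cells after 48 or 72 hr compound treatment at 37 °C was assessed by CellTiter-Glo, with luminescence imaged following a 10 min room-temperature step.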
Of the large screens only hits and unclear results are named; the others gave an inactive call. Unless noted, calls follow the shape of the dose curve; as a rule, active = well fitted curve in the direction sought with a large enough effect; inconclusive = small, poorly fitted or top-dose-only effect, or another doubt; inactive = no such curve, though single readings can be large; an effect the other way counts as inactive or inconclusive.

O=C(COc1ccccc1)N1CCCN(c2cc(-c3ccc(Cl)cc3)[nH]n2)CC1	HEK293 tox inconclusive, NIH3T3 tox inconclusive
COc1ccccc1Nc1ccnc(N2CCC(NC(=O)Cc3ccc(F)cc3)CC2)n1	HEK293 tox 45µM, NIH3T3 tox inconclusive (no result: Luciferase inh, NPR1 antag)
COCCNC(=O)CCC1CCN(C(=O)c2ccccc2Cl)CC1	Luciferase inh 32µM
COCCNC(=O)[C@H]1C[C@H](Oc2cccnc2)CN1C(=O)Nc1ccc2c(c1)OCCO2	none
O=C(CCc1cccc(F)c1)N1CCN(Cc2ccccc2)CC(O)C1 (stereo not drawn)	none
CCOc1ccc2c(n1)CCN(C(=O)Cc1c[nH]c3ccccc13)C2	HEK293 tox inconclusive
Cc1ccc(C(=O)NC2CCN(c3cc(C(F)(F)F)nc(C)n3)CC2)cc1	HEK293 tox inconclusive, NPR1 antag inconclusive, NIH3T3 tox inconclusive
COC(=O)C1=C(C)N=C2SC=C(CC(=O)N3CCCC3)N2C1c1cccc(OC)c1 (stereo not drawn)	HEK293 tox inconclusive, NPR1 antag inconclusive, NIH3T3 tox inconclusive
CC(C)(C)c1ccc(-c2cc(C[C@H]3CNCC[C@H]3CC(=O)NCc3ccc(F)cc3)no2)cc1	HEK293 tox 28.2µM, NIH3T3 tox 25.1µM
Cn1c(CCNC(=O)c2ccccc2C2CCNC2)nc2ccccc21 (stereo not drawn)	none
CCN(CC)C(=O)c1coc(COc2ccc3c(c2)C(c2ccc(C)cc2)N(C(=O)C2CC2)CC3)n1 (stereo not drawn)	HEK293 tox 10µM, NIH3T3 tox inconclusive
COCC(=O)N[C@@H]1CN(Cc2ccc(C)cc2C)C[C@H]1CO	none
CC(C)(C)c1ccc(-c2cc(C[C@H]3CNCC[C@H]3CC(=O)NCc3cccs3)no2)cc1	HEK293 tox 18µM, NIH3T3 tox inconclusive
O=C(Nc1cc(-c2ccncc2)nn1-c1ccccc1)c1ccc(C(F)(F)F)cc1	HEK293 tox inconclusive, NIH3T3 tox 32µM (no result: Luciferase inh, NPR1 antag)
O=C(C1CCCN(Cc2cccc(-c3ccc(F)cc3F)c2)C1)N1CCN(c2ncccn2)CC1 (stereo not drawn)	HEK293 tox 39.8µM, NIH3T3 tox inconclusive (no result: Luciferase inh, NPR1 antag)
Cc1ccc(NC(=O)N2Cc3[nH]cnc3C[C@H]2c2nc(-c3cccc([N+](=O)[O-])c3)no2)cc1	HEK293 tox inconclusive, NIH3T3 tox inconclusive
OC1(CNCc2csc3ccc(Cl)cc23)CNCCOC1 (stereo not drawn)	HEK293 tox inconclusive
CC1(C(=O)Nc2ccccc2)COCc2cnc(Nc3ccccc3)nc21 (stereo not drawn)	HEK293 tox 79µM, NIH3T3 tox inconclusive
O=C(C1CCCN1C(=O)C1CCCC1)N1CCC(c2nc3ccncc3[nH]2)CC1 (stereo not drawn)	none (no result: Luciferase inh, NPR1 antag)
COC[C@@H]1CN(C(=O)c2nccc3ccccc23)C[C@H]1c1ccncc1	none
Cc1ccc(-c2cccc(CN3CCCC(NC(=O)Nc4ccccc4F)C3)c2)cc1Cl (stereo not drawn)	HEK293 tox 18µM, NIH3T3 tox 28µM (no result: Luciferase inh, NPR1 antag)
CSc1ccc(-c2cccc(CN3CCC(NC(=O)C4CC4)CC3)c2)cc1	none (no result: Luciferase inh, NPR1 antag)
COc1ccc(CNC(=O)[C@@H](C)C2CC[C@@]3(C)CC[C@H](NC(=O)COc4ccccc4)[C@@H](C)[C@@H]3[C@H]2O)cc1 (stereo partly drawn)	HEK293 tox 22µM, NPR1 antag inconclusive, NIH3T3 tox 32µM
O=C(Nc1ccc(F)cc1)c1ccc2c(c1)OCCN(C1CCC1)C2	Luciferase inh 44.7µM, HEK293 tox inconclusive, NIH3T3 tox inconclusive
CCS(=O)(=O)c1ncc(CN(C)Cc2ccc3nonc3c2)n1CCc1ccccc1	HEK293 tox 22µM
CCOCC1(C)COc2ccc(C(=O)Nc3ccccn3)cc2N1 (stereo not drawn)	Luciferase inh 15.8µM, HEK293 tox inconclusive, NPR1 antag inconclusive, NIH3T3 tox inconclusive
Cc1cc(=O)n(CC(=O)Nc2ccc(Cl)cc2)c(N2CCc3ccccc3C2)n1	HEK293 tox inconclusive, NIH3T3 tox inconclusive
Cn1cc(CN2CCN3CCCC3C2)c(-c2ccc(C3CCCCC3)cc2)n1 (stereo not drawn)	Luciferase inh inconclusive, HEK293 tox 25µM, NIH3T3 tox inconclusive
O=C(N[C@@H]1CN(Cc2ccccc2)C[C@H]1CO)c1ccnnc1	none
O=C(CC1CC1)N1CCC(Oc2cnc3c(ccn3-c3cncnc3)c2)CC1	HEK293 tox inconclusive, NIH3T3 tox inconclusive
CN1CCC2(C1)CN(CC1CC1)c1ccc(C(=O)NCc3cccs3)cc12 (stereo not drawn)	HEK293 tox 100µM, NIH3T3 tox inconclusive
COc1ccccc1C(=O)NC[C@@H]1C=C(C)[C@H](CC(=O)N2CCCC2)C[C@H]1C(C)C	HEK293 tox inconclusive, NIH3T3 tox inconclusive
COc1cccc(Nc2ncc3c(n2)C(C)(C(=O)Nc2nc(C)cs2)CC3)c1 (stereo not drawn)	HEK293 tox 50µM, NIH3T3 tox inconclusive

Screening data deposited in PubChem BioAssay by National Center for Advancing Translational Sciences (NCATS).
